Screening data: PubChem BioAssay, several laboratories
This is a sample that favours compounds with a hit; in the whole collection about 32% have one here.
PostGolgi ctrl: yeast control strain growth, post-Golgi counter-screen; efflux-deficient yeast background strain, growth absorbance A615, 16 h; inhibition, % at 10 µM; 98,000 tested, 5% active
CYP2C19 inhib: blocks human cytochrome P450 2C19; inhibition, % at 5 µM; 96,000 tested, 21% active; CYP2C19 Supersomes, luciferin-H EGE luminescence, 30 min;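 active = CYP2C19 inhibition above a set limit at 5 µM in the primary screen, cut at about 50% in these data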;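 also: plate controls were negative control wells for no effect and 2.5 mM tranylcypromine positive control for full effect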
Target sequence (P33261 whole entry, looked up): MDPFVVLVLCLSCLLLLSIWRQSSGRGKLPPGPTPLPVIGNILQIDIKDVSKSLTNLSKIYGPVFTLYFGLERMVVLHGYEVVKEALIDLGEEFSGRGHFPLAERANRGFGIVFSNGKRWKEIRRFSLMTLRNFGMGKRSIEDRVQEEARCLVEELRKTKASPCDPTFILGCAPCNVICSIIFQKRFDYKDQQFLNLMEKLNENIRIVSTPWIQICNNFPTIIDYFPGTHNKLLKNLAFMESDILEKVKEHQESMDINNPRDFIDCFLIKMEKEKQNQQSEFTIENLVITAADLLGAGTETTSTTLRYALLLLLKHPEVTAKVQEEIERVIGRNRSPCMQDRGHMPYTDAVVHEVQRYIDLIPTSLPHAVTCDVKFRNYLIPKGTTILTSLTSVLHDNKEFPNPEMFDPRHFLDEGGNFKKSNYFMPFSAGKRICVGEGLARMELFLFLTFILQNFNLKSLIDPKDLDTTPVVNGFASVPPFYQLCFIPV
CYP2C9 act: activators of human CYP2C9; 96,000 tested, 1.4% active; activation factor at 5 µM; P11712; recombinant CYP2C9, luciferin-H conversion, luminescence; stronger effect = higher value; factor 1 = untreated enzyme, 0 = blocked;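 active = activation factor of 2 or more for CYP2C9 at a 5 µM dose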;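 also: 0 = sulfaphenazole-blocked wells and 1 = vehicle-only wells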
CYP2C9 inh: inhibitors of human CYP2C9; CYP2C9 Supersomes, luciferin-H conversion, luminescence; 96,000 tested, 20% active; P11712; inhibition, % at 5 µM;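 active = blocking of liver enzyme CYP2C9 beyond about 50% at 5 µM, limit read from the data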
CYP2C19 activ: activators of human cytochrome P450 2C19 | P33261 | recombinant CYP2C19, luciferin-H EGE luminescence; stronger effect = higher value; 0 = fully inhibited enzyme, 1 = untreated enzyme | activation factor at 5 µM | 96,000 tested, under 10 active;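 active = activation factor of at least 2 at 5 µM in the primary screen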;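 also: 0 = wells with 2.5 mM tranylcypromine and 1 = vehicle-only wells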
PostGolgi yeast: growth inhibition of a yeast mutant, post-Golgi transport screen | post-Golgi transport phenotypic cell assay | inhibition, % at 10 µM | 98,000 tested, 0.9% active | AID 739;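 also: yeast cells grown in 1536-well plates; yeast grown about 18 h at 30C before absorbance read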
* marks the source's active call; other numbers are inactive results; nt = no result given. Rule as the data show it, unless noted: active = inhibition above about 30%; inactive = the rest.

SMILES | PostGolgi ctrl | CYP2C19 inhib | CYP2C9 act | CYP2C9 inh | CYP2C19 activ | PostGolgi yeast
CCC1CCCCN1c1cc(C)nc2cc(-c3cccc(C)c3)nn12 (centres undefined) | 55.4* | 2.6 | 0.8 | 17.0 | 1 | -0.8
Cc1ccc2c(c1)NC(=O)C(CC(=O)NCc1ccc(F)cc1)O2 (centres undefined) | -1.1 | 15.1 | 0.9 | 5.5 | 0.8 | -0.4
COc1nc(N)c(S(=O)(=O)c2ccccc2C)cc1C#N | 4.4 | 77.7* | 1.9 | -85.8 | 0.2 | 22.0
Cc1ccc(CNC(=O)CS(=O)(=O)CC(=O)O)cc1 | 17.1 | 7.2 | 0.9 | 6.5 | 0.9 | 20.3
Cc1ccc(NC(=O)CN(C)S(=O)(=O)c2cccc3nsnc23)cc1Cl | 17.3 | 40.0 | 0.2 | 83.6* | 0.6 | -1.3
Cc1ccnc(Nc2nc(-c3c(C)nc4sccn34)cs2)c1 | 14.3 | 26.2 | 0.8 | 25.0 | 0.7 | 5.0
Cc1cc(N2CCCc3ccccc32)n2ncnc2n1 | 13.7 | -4.6 | 1.1 | -9.6 | 1 | 1.0
CCOc1c(Br)cc(C2NS(=O)(=O)N=C3CCCCCN32)cc1OC (centres undefined) | 10.1 | 67.8* | 0.3 | 65.6* | 0.3 | 11.9
Cc1noc(C)c1COC(=O)c1cccc(S(=O)(=O)N2CCCCCC2)c1 | 18.5 | 90.9* | 0 | 96.2* | 0.1 | -8.1
C1COCCNCCOCCOCCN1 | 6.1 | -5.8 | 1 | 2.4 | 1.1 | -2.9
c1ccc2c(SCc3cn4cccnc4n3)ncnc2c1 | -0.7 | 54.0* | 1 | 2.5 | 0.5 | 4.5
CCCCN(CC)C(=O)CSc1cc(=O)n(C)c2ccccc12 | 8.0 | 64.2* | 1.3 | -29.8 | 0.4 | 6.7
Cc1c(C(=O)N2CCN(c3ccccc3F)CC2)sc2nc(-c3ccccc3)cn12 | 35.3* | -0.5 | 1 | 3.8 | 1 | -2.6
COc1ccccc1-c1cc(C(F)(F)F)nc(N2CCCC2)n1 | -1.3 | -17.2 | 1.3 | -26.6 | 1.2 | 5.8
CC(C)Cc1[nH]c(=O)c(C#N)c2c1CCCC2 | 7.4 | -7.4 | 0.7 | 26.8 | 1.1 | -9.7
COc1cccc(C2Nc3cc(Cl)c(S(N)(=O)=O)cc3S(=O)(=O)N2)c1 (centres undefined) | 3.0 | -17.3 | 0.9 | 14.5 | 1.2 | -1.0
COc1cc(/C=c2\sc3n(c2=O)C(c2ccccc2)C(c2ccccc2)=NN=3)ccc1O (centres undefined) | 32.7* | 0.6 | 0.8 | 16.4 | 1 | 1.1
COc1ccc(NC(=O)/C(=C\c2cc(OC)c(OC)cc2[N+](=O)[O-])NC(=O)c2ccccc2)cc1 | 7.9 | 12.1 | 0.7 | 31.0 | 0.9 | -2.3
O=C(CS(=O)(=O)c1c[nH]c2ccccc12)NC1CCCCC1 | 0.9 | 50.9* | 1.7 | -66.0 | 0.5 | 3.6
O=C(Nc1ccc(N2CCCC(O)C2)cc1)c1snc2c(=O)[nH]cnc12 (centres undefined) | 1.6 | -8.1 | 0.8 | 22.9 | 1.1 | 2.8
Cc1ccccc1OCC(=O)Nc1cccc(N(C)S(C)(=O)=O)c1 | 11.9 | 68.8* | 0.2 | 78.6* | 0.3 | 4.4
COc1ccc(N2CCN(c3nc4c(c(=O)n(C)c(=O)n4C)n3Cc3ccccc3)CC2)cc1 | 9.8 | 48.7 | 0.3 | 67.5* | 0.5 | 12.8
CC(=O)c1c(C)n(CCO)c2ccc(O)cc12 | -1.4 | 4.2 | 1.1 | -14.9 | 1 | -7.0
CS(=O)(=O)Nc1ccc(C(=O)Nc2ccc3c(c2)OCCO3)cc1 | 0.0 | 2.2 | 1.1 | -11.2 | 1 | -3.6
CCS(=O)(=O)N1CCCC(C(=O)NC2CCC(C)CC2)C1 (centres undefined) | 3.1 | 26.7 | 1 | 0.7 | 0.7 | 0.1
O=C1N/C(=N\N=C\c2ccccn2)SC1Cc1cccc(SC(F)F)c1 (centres undefined) | 11.4 | 7.8 | 1.5 | -47.1 | 0.9 | 9.3
COc1ccccc1N1CCN(C(=O)c2ccoc2C)CC1 | 6.6 | 73.9* | 0.8 | 16.4 | 0.3 | 10.4
CCOC(=O)C(C(=O)Nc1ccccc1C)C1CCCCC1 (centres undefined) | 3.4 | 35.4 | 0.8 | 24.0 | 0.6 | -4.7
O=C(O)CC1NC(=S)N(c2ccccc2)C1=O (centres undefined) | 15.0 | -6.9 | 1.1 | -12.8 | 1.1 | -2.0
COc1cc(C2N=C(c3ccccc3)NO2)cc(Br)c1O (centres undefined) | 14.3 | 87.3* | 1.1 | -6.6 | 0.1 | -5.5
